Measured values reported in ChEMBL document CHEMBL4513141, “CO-ADD screening of NIH (USA) - Clinical Collection” (2021).
Results with a measured potency or affinity are listed apart.

The compounds below were run on Staphylococcus aureus. Details: Concentration 20 uM; ASSAY_TEST Inhibition of Bacterial Growth; detection method Absorption (OD600); MEDIA CAMHB; plate type 384well; NBS; CORNING #3640; time 18 hr.

SMILES | Inhibition
CNCC[C@H](Oc1cccc2ccccc12)c1cccs1.Cl [DULOXETINE HYDROCHLORIDE] | -17.99%
COC(=O)C1=C(C)NC(C)=C(C(=O)OC(C)C)C1c1cccc2nonc12 (stereo not drawn) [ISRADIPINE] | 14.31%
Nc1ccn([C@H]2CC[C@@H](CO)O2)c(=O)n1 [ZALCITABINE] | 4.24%
OCCN(CCO)c1nc(N2CCCCC2)c2nc(N(CCO)CCO)nc(N3CCCCC3)c2n1 [DIPYRIDAMOLE] | -23.93%
CCN(CC)CC(=O)Nc1c(C)cccc1C [LIDOCAINE] | 9.46%
CN(C)CCCN1c2ccccc2CCc2ccccc21.Cl [IMIPRAMINE HYDROCHLORIDE] | 8.95%
COc1ccnc(C[S+]([O-])c2nc3cc(OC(F)F)ccc3[n-]2)c1OC.O.[Na+] (stereo not drawn) [PANTOPRAZOLE SODIUM] | 15.25%
CC(=O)C1(O)CCC2C3CC(C)C4=CC(=O)C=CC4(C)C3(F)C(O)CC21C (stereo not drawn) | 5.95%
N[C@@H]1CONC1=O [CYCLOSERINE] | 14.71%
COc1ccc2cc(CCC(C)=O)ccc2c1 [NABUMETONE] | 14%
CCOC(=O)[C@@H](CCc1ccccc1)N[C@@H](C)C(=O)N1CCC[C@H]1C(=O)O.O=C(O)/C=C\C(=O)O | 8.37%
CC[C@]1(O)C[C@@H]2CN(CCc3c([nH]c4ccccc34)[C@@](C(=O)OC)(c3cc4c(cc3OC)N(C)[C@H]3[C@@](O)(C(N)=O)[C@H](O)[C@]5(CC)C=CCN6CC[C@]43[C@@H]65)C2)C1.O=S(=O)(O)O [VINDESINE SULFATE] | 2.71%
CCOC(=O)[C@H](CCc1ccccc1)N[C@@H](C)C(=O)N1[C@H](C(=O)O)C[C@@H]2CCC[C@@H]21 | 17.44%
NC(=O)N1c2ccccc2CC(=O)c2ccccc21 [OXCARBAZEPINE] | 15.1%
Cc1cccc(CCN2CCC(C(=O)c3ccc(NS(C)(=O)=O)cc3)CC2)n1.Cl.Cl | 15.03%
C/C=C1/[C@H]2C=C(C)C[C@]1(N)c1ccc(O)nc1C2 | 13.84%
CC(=O)[C@@]1(O)CC[C@H]2[C@@H]3C[C@H](C)C4=CC(=O)CC[C@]4(C)[C@H]3CC[C@@]21C | 8.66%
O=c1c(O[C@@H]2O[C@H](CO)[C@H](O)[C@H](O)[C@H]2O)c(-c2ccc(O)c(O)c2)oc2cc(O)cc(O)c12 [HYPEROSIDE] | 7.34%
Cn1nnc2c(C(N)=O)ncn2c1=O [TEMOZOLOMIDE] | 8.98%

SMILES | Inhibition
C[C@H]1C[C@@H]2[C@H]([C@@H](O)C[C@@]3(C)[C@H]2CC[C@]3(O)C(=O)CO)[C@@]2(C)C=CC(=O)C=C12 [METHYLPREDNISOLONE] | 7.4%
CC(=O)[C@H]1CC[C@H]2[C@@H]3C[C@H](C)C4=CC(=O)CC[C@]4(C)[C@H]3[C@@H](O)C[C@]12C [MEDRYSONE] | 2.89%
CC(C)(C)NC(=O)[C@@H]1CN(Cc2cccnc2)CCN1C[C@@H](O)C[C@@H](Cc1ccccc1)C(=O)N[C@H]1c2ccccc2C[C@H]1O.O=S(=O)(O)O [INDINAVIR SULFATE] | 6.61%
O=[N+]([O-])c1cccc2cn[nH]c12 [7-NITROINDAZOLE] | 16.98%
Nc1nc2c(ncn2COCCO)c(=O)[nH]1 [ACYCLOVIR] | -22.02%
Nc1nc(N)nc(-c2cc(Cl)ccc2Cl)n1.O=C(O)/C=C\C(=O)O [IRSOGLADINE MALEATE] | 8.27%
C[C@@H]1C[C@H]2[C@@H]3C[C@H](F)C4=CC(=O)C(Cl)=C[C@]4(C)[C@@]3(F)[C@@H](O)C[C@]2(C)[C@@]1(O)C(=O)CO [HALOMETASONE] | 3%
COc1ccc(-c2oc3c(CC=C(C)C)c(O[C@@H]4O[C@H](CO)[C@@H](O)[C@H](O)[C@H]4O)cc(O)c3c(=O)c2O[C@@H]2O[C@@H](C)[C@H](O)[C@@H](O)[C@H]2O)cc1 [ICARIIN] | 11.47%
C[C@]12C=CC(=O)C=C1CC[C@@H]1[C@@H]2C(=O)C[C@@]2(C)[C@H]1CC[C@]2(O)C(=O)CO [PREDNISONE] | 12.15%
NC(CO)(CO)CO.O=C(c1ccccc1)c1ccc2n1CCC2C(=O)O (stereo not drawn) [KETOROLAC TROMETHAMINE] | 4.45%
CC(=O)O.CNC(=N)NCCC[C@H](N)C(=O)O [TILARGININE ACETATE] | -13.73%
CS(=O)(=O)c1ccc(C2=C(c3ccccc3)C(=O)OC2)cc1 [ROFECOXIB] | 8.94%
CC1=C(CC(=O)O)c2cc(F)ccc2/C1=C\c1ccc([S+](C)[O-])cc1 (stereo not drawn) | 2.19%
C[C@]12CC[C@@H]3c4ccc(OS(=O)(=O)[O-])cc4CC[C@H]3[C@@H]1CCC2=O.[Na+] [ESTRONE SODIUM SULFATE] | 8.52%
Cc1onc(-c2ccccc2)c1-c1ccc(S(N)(=O)=O)cc1 [VALDECOXIB] | 10.74%
CS(=O)(=O)O.Oc1ccc(C2CNCCc3c2cc(O)c(O)c3Cl)cc1 (stereo not drawn) [FENOLDOPAM MESYLATE] | 13.63%
CS(=O)(=O)O.Cc1ccc(NC(=O)c2ccc(CN3CCN(C)CC3)cc2)cc1Nc1nccc(-c2cccnc2)n1 [IMATINIB MESYLATE] | 11.51%
COc1cc2nc(N(C)CCCNC(=O)C3CCCO3)nc(N)c2cc1OC (stereo not drawn) [ALFUZOSIN] | 6%
CCCCc1nc(Cl)c(CO)n1Cc1ccc(-c2ccccc2-c2nnn[n-]2)cc1.[K+] [LOSARTAN POTASSIUM] | -19.73%
